Experimental data published in PubChem BioAssay AID2315 (National Center for Advancing Translational Sciences (NCATS), 2010).
In all, about 290,000 compounds went through this assay and about 27,000 (9.3%) were called active. For the sample, actives were picked, then their nearest neighbours and some compounds at random. Unmarked numbers belong to inactive results. Rule as the data show it: active = inhibition mostly above about 28% (no sharp cut-off); inactive = mostly below about 43%.

Test: A qHTS for Small Molecule Inhibitors of Shiga Toxin; also: 0% is about no effect
Settings: Vero cells, Shiga toxin protein synthesis inhibition reporter; at 38.7 µM, active compounds read high

| SMILES | inhibition |
| --- | --- |
| COc1ccc(S(=O)(=O)N2CCCC(C(=O)Nc3ccc(NC(=O)c4ccccn4)cc3)C2)cc1 (centres undefined) | 63.5% (active) |
| Cc1cnc(NC(=O)C2CCCC2)s1 | 28.6% |
| Cc1cccc(NC(=O)CSCC(=O)Nc2nnc(C3CC3)s2)c1 | 14.9% |
| CCOC(=O)N1CCC(N2Cc3cccc(C(=O)Nc4ccc(S(=O)(=O)N(CC)CC)cc4)c3C2=O)CC1 | -14% |
| Cc1cc(NC(=O)CCC(=O)N(Cc2ccccc2)C(C(=O)NC2CCCC2)c2ccc(C)o2)no1 (centres undefined) | 11.3% |
| CCn1cc(C(=O)N[C@@H](C)C(=O)NCCO)c(=O)c2cc3c(cc21)OCO3 | -6.09% |
| O=C(CCCCCNC(=O)c1ccccc1)N/N=C/c1ccccc1 | 11% |
| O=C(N/N=C/c1ccc(Cl)c(Cl)c1)c1ccc2nc[nH]c2c1 | 23.8% |
| COc1ccc(/C=C2\N=C3CCCN3C2=O)cc1 | 84.4% (active) |
| O=C(CSc1ccc(-c2cccs2)nn1)Nc1ccccc1F | 32.3% |
| COc1ccc(N(Cc2ccccc2)S(=O)(=O)c2cccc(C(=O)O)c2)cc1 | -12.2% |
| CC(C)(C)OC(=O)N1CCC(C(=O)NNC(=O)c2ccc(Cl)cc2Cl)CC1 | 5.93% |
| CC(=O)Nc1ccc(Nc2ncnc3c2nnn3Cc2ccccc2Cl)cc1 | -4.64% |
| Cc1ccc(-c2nc(C)sc2CC(=O)O)cc1 | -13.7% |
| CC(=O)Nc1ccc(S(=O)(=O)Nc2cc(C)cn(Cc3ccc(C)cc3)c2=O)cc1 | 20.8% |
| Cc1cc(OCC(=O)N2CCN(c3ncccn3)CC2)ccc1Cl | -7.52% |
| Cc1nc2cc(NC(=O)Nc3cccc(F)c3)ccc2n1C | 27.6% (active) |
| COc1ccc(C(=O)/C=C/c2cccnc2)c(OC)c1 | 0.985% |
| COCCCNC(=O)Cn1cc(C(=O)C2CC2)c2ccccc21 | -8.71% |
| O=C(NCc1ccc2c(c1)OCO2)c1ccc(Cl)s1 | 50.7% |
| Cc1cc(C)cc(NC(=O)NCc2ccccn2)c1 | -1.91% |
| COCc1cc(=O)n2[nH]c(C)c(-c3ccccc3)c2n1 | 8.24% |

| SMILES | inhibition |
| --- | --- |
| CN(C(=O)c1ccccn1)c1nnc(-c2ccccn2)s1 | 115% (active) |
| COc1ccc(/C=C(/NC(=O)c2ccccc2)C(=O)Nc2cccc(C(=O)O)c2)cc1 | -15.3% |
| CCOc1ccc(CN2CCNC(=O)C2CC(=O)NCCCC2CCCC2)cc1 (centres undefined) | 19% (active) |
| O=C(NCc1ccncc1)C1CCCN(S(=O)(=O)c2ccc(Br)cc2)C1 (centres undefined) | -9.96% |
| c1ccc2sc(SNC3CCCCC3)nc2c1 | 25.3% |
| Cn1c(/C(C#N)=C2/CCCCCN2)nc2ccccc21 | 9.28% |
| NC(=O)c1c(NC(=O)c2ccccc2)sc2c1CCCC2 | 68.2% (active) |
| COC(=O)C1CCN(C(=O)c2ccc3oc(Cc4ccc(Cl)cc4)nc3c2)CC1 | -23.6% |
| COCCN1C(=O)C(=O)/C(=C(/O)c2ccc(S(=O)(=O)N3CCOCC3)cc2)C1c1ccc(OC)c(OC)c1 (centres undefined) | -8.01% |
| Cc1nc(-c2ccc(NC(=O)c3cccs3)cc2)cs1 | 45.3% (active) |
| O=C(Nc1ccccc1)/C(=C/c1ccc([N+](=O)[O-])cc1)NC(=O)c1ccccc1 | 0.876% |
| N#Cc1ccc(N2Cc3ccccc3/C2=N/C(=O)Nc2ccc(Cl)cc2)cc1 | 24.7% |
| CC(C)(C)C1CCC(C(=O)NCC(c2cccs2)N2CCOCC2)CC1 (centres undefined) | -2.93% |
| Cc1cccc(C(=O)NCCCN2CCCC2=O)c1 | -5.25% |
| O=C(CN1C(=O)CSC1=O)N1CCCC(Nc2ccc(F)cc2)C1 (centres undefined) | 0.485% |
| CCCn1nnnc1NCc1ccc(CC)cc1 | -8.65% |
| CCOC(=O)C1CCN(c2ccc(C(=O)O)cc2[N+](=O)[O-])CC1 | -7.98% |
| Brc1cccc(-c2nnc3n2CCC3)c1 | -4.22% |
| CCCC(=O)N1CCC(CCC(=O)NC2CC2)CC1 | 14.8% |
| Cc1cccc(C(=O)Nc2ccc(C(=O)/C=C/c3cccs3)cc2)c1 | 99.7% (active) |
| COc1ccc2nc(NC(=O)[C@@H]3CCCN3C(=O)c3cccs3)sc2c1 | 60.1% |
| O=C(Nc1nc(-c2cccnc2)cs1)c1ccccc1F | 166% (active) |

| SMILES | inhibition |
| --- | --- |
| COc1ccc(C(=O)n2nc(C)c(Br)c2C)cc1OC | 1.86% |
| Cc1ccc(OCC(=O)NCCCNC(=O)c2ccco2)cc1C | -2.33% |
| CC1(c2ccc3ccccc3c2)NC(=O)NC1=O (centres undefined) | 9.07% |
| Cc1ccc(NC(=O)Cc2nnc(SCC(=O)Nc3nncs3)n2C)cc1 | -6.25% |
| CCOC(=O)c1cnc2ccc(F)cc2c1Nc1ccc2c(c1)OCCO2 | 35% (active) |
| Clc1ncn(CCOc2ccccc2)c1Cl | -16.2% |
| Cc1cc(-c2nnc(CCC(=O)NC(c3ccccc3)c3ccccc3)o2)no1 | 35.4% (active) |
| CC(NC(=O)c1cc(=O)[nH]c2ccccc12)c1ccc(F)cc1F (centres undefined) | 9.23% |
| CCOc1cc(/C=C2\SC(N3CCCCC3)=NC2=O)ccc1O | 67.1% (active) |
| C#CC(C)(C)NC(=O)c1cnc(-c2ccccc2)nc1-c1ccccc1 | -5.15% |
| COC(=O)c1ccc(/C=C2/C(=O)Oc3ccccc32)cc1 | -14% |
| Cc1cc(C)n2nc(CNS(=O)(=O)c3c(F)c(F)c(F)c(F)c3F)nc2n1 | 9.24% |
| COc1ccc(C)cc1Nc1n[n+](-c2ccccc2)c(-c2cccc(Cl)c2Cl)s1 | -3.92% |
| CN(C)c1ccc(NC(=O)CN2C3CCCC2CC(NC(=O)c2ccccc2)C3)cc1 (centres undefined) | 27.2% |
| Cc1cc(NC(=O)c2ccccc2C)no1 | 55.6% (active) |
| CN(C)c1ccc(/C=C/C(=O)c2ccc(C(C)(C)C)cc2)cc1[N+](=O)[O-] | 27.8% |
| CN1CCN(/N=C/c2ccc(-c3ccc([N+](=O)[O-])cc3)o2)CC1 | 46.8% (active) |
| C/C(=N\NC(=O)Cc1ccc(Cl)cc1)c1ccccn1 | 13.2% |
| O=C(Oc1cccc(NC2=NS(=O)(=O)c3ccccc32)c1)c1ccncc1 | 2.4% |
| Cc1cc(C)cc(C(=O)NCCN2CCOCC2)c1 | -7.36% |
